esBAF inh: Bmi1 luciferase reporter increase in mESCs, primary screen, esBAF inhibitor project, mouse ES cells, Bmi1 luciferase knock-in, single point | 24 h; 100% = twice the neutral-well signal | reporter increase, % at 12.5 µM | 350,000 tested, 2% active | AID 602393, 2012; in the data active = activation above about 40%; inconclusive = no clear call, values can overlap the other calls;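 note: a rise in the Bmi1 reporter signal indicates esBAF inhibition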
APOBEC3A inh: APOBEC3A ssDNA deaminase inhibitors, primary screen, selectivity assay for APOBEC3G inhibitor project, biochemical, FAM/TAMRA oligo cleavage fluorescence; recombinant A3A, FAM/TAMRA ssDNA deamination fluorescence; DNA dC->dU-editing enzyme APOBEC-3A (Homo sapiens), P31941; inhibition, % at 20 µM; 330,000 tested, 0.41% active;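 active = at least 40% inhibition at 20 µM here, with at most 30% in a related deaminase screen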
Target sequence (P31941 whole entry, looked up): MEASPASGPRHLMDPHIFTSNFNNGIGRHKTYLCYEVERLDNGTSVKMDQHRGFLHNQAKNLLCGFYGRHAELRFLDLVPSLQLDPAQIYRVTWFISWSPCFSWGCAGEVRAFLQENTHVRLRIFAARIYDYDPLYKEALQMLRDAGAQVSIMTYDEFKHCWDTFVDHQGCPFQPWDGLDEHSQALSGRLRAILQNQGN
Wnt act: Wnt/beta-catenin pathway activators, primary screen, cell-based, plate reader, single point; Wnt/beta-catenin reporter cell assay, activator; activation, % at 9.35 µM; 300,000 tested, 1.2% active; in the data active = activation above about 30%, passing the limit was not always enough; inconclusive = no clear call, values can overlap the other calls
MITF TRPM1 HTS: activators of MITF-driven TRPM1 promoter reporter, primary screen, cell-based, SK-MEL-5, luciferase, single point. SK-MEL-5 TRPM1-promoter luciferase, 24 h; % of positive control, neutral wells = 0. activation, % at 12.5 µM. 300,000 tested, 0.75% active;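 active = mean activation of at least 80% with every replicate also reaching 80%; inconclusive = mean reaches 80% but some replicate falls short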
PHOSPHO1 inh: PubChem AID 1565 | Phosphoethanolamine/phosphocholine phosphatase (Homo sapiens), Q8TCT1 | 290,000 tested, 1.1% active | recombinant PHOSPHO1, absorbance phosphatase assay | inhibition, % at 13.3 µM; in the data active = inhibition above about 60%
Target sequence (Q8TCT1 whole entry, looked up): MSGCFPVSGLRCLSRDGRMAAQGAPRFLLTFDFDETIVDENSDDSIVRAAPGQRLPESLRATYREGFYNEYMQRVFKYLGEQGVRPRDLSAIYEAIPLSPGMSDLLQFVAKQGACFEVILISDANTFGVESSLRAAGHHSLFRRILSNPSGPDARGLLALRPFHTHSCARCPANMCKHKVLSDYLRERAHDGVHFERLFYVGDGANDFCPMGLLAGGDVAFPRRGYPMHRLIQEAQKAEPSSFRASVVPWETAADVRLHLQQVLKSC
APOBEC3G inh: APOBEC3G DNA deaminase inhibitors, primary screen, biochemical, fluorescence, single-stranded DNA substrate, uHTS; DNA dC->dU-editing enzyme APOBEC-3G (Homo sapiens), Q9HC16; recombinant A3G, ssDNA deamination FAM/TAMRA fluorescence; inhibition, % at 20 µM; 330,000 tested, 0.28% active;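 active = inhibition of at least 40% at 20 µM, with no more than 30% in the related APOBEC3A deaminase screen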
A number is an active result; . = inactive; ? = inconclusive; / = no result shown. The list is not random: actives were taken first. Their share in the collection is about 3.6%.

SMILES	esBAF inh	APOBEC3A inh	Wnt act	MITF TRPM1 HTS	PHOSPHO1 inh	APOBEC3G inh
CC1(C(=O)OCC(=O)c2c[nH]c3ccccc23)CC1(Cl)Cl (stereo not given)	46	.	/	96	.	.
Cc1nn(C)cc1NC(=O)C[C@H]1CC[C@@H]2[C@@H](COc3ccc(NC(=O)NC(C)C)cc3C(=O)N2C)O1	.	/	/	/	/	/
CCOC(=O)C1CCN(C(=O)c2ccc(N(C)S(C)(=O)=O)cc2)CC1	.	.	/	.	.	.
CC1CCN(c2nc3ccc(C(=O)N4CCN(Cc5ccccc5)CC4)cc3s2)CC1	93.7	.	.	.	.	.
O=C(NCCc1ccccc1)C1CC(=O)N(c2ccc3c(c2)OCCO3)C1 (stereo not given)	/	.	.	.	/	.
CCC(=O)N[C@H]1CC[C@H](CCNC(=O)Nc2ccc(F)cc2)O[C@@H]1CO	.	/	/	/	/	/
N/C(CS(=O)(=O)c1ccccn1)=N\OC(=O)c1ccccc1Cl	/	.	54	/	.	.
Brc1ccc(-c2csc(/N=C/N3CCOCC3)n2)cc1	51.2	.	/	.	.	.
O=C(O)CC1=C(Nc2ccccc2)C(=O)N(c2ccccc2)C1c1ccc(F)cc1 (stereo not given)	79	.	.	.	.	.
COc1ccccc1OCC(=O)Nc1ccccc1C(=O)N1CCCCC1	/	.	.	.	.	.
COc1cccc(C2Nc3ccccc3C(=O)N2c2ccc(F)cc2)c1O (stereo not given)	?	.	.	100.8	.	.
C[C@H](CO)N1C[C@H](C)[C@H](CN(C)C(=O)C2CCC2)Oc2cc(C#C[C@@H](C)O)ccc2S1(=O)=O	.	/	/	/	/	/
COc1ccccc1/C=c1\sc2nc(-c3ccccc3OC)nn2c1=O	/	.	/	/	87	.
COc1ccc(CN(C(=O)c2cc3ccccc3oc2=O)C2CCS(=O)(=O)C2)cc1 (stereo not given)	/	.	.	/	.	.
O=C(NCCc1ccc(Cl)cc1)c1ccc(=O)[nH]c1	.	.	.	.	.	.
CCCC(C)NC(=O)CSc1nnc(-c2c[nH]c3ccccc23)o1 (stereo not given)	/	.	.	.	73.2	.
O=C(CSc1nnc(COc2ccccc2)n1-c1ccccc1)c1ccccc1	/	.	.	.	75.6	.
COc1ccc(CNC(=O)C[C@H]2C=C[C@@H](NC(=O)CN(C)C)[C@@H](CO)O2)cc1	.	/	/	/	/	/
COc1ccccc1CN1CCC(n2nccc2NC(=O)CCOc2ccccc2)CC1	.	.	.	.	75	.
COc1ccc(S(=O)(=O)N(C)C[C@H]2Oc3ccc(NC(=O)Nc4cccc5ccccc45)cc3CC(=O)N([C@@H](C)CO)C[C@H]2C)cc1	.	/	/	/	/	/
CCN=C1Sc2nc3ccc(OCC)cc3cc2CN1CCOC	.	.	.	.	72	.
O=C1c2ccccc2C(=O)c2c1oc(C(F)(F)F)c2C(=O)c1ccccc1	/	.	/	.	105.9	.
COc1ccc(NC(=O)N2CCCc3ccccc32)cc1	41	.	54	.	.	.
CCN1C(=O)/C(=C2/Sc3ccccc3N2CC)SC1=S	.	.	.	.	.	.
C/C(=N/NC(=O)c1ccco1)c1ccc(NC(=O)c2ccc(F)cc2)cc1	89	.	48	.	.	.
SMILES	esBAF inh	APOBEC3A inh	Wnt act	MITF TRPM1 HTS	PHOSPHO1 inh	APOBEC3G inh
COc1cccc2cc(-c3ccccc3)oc12	.	.	.	/	/	.
O=C(c1ccccc1F)N1C[C@H]2[C@@H](c3ccccc31)[C@@H](CO)N2C(=O)c1ccncc1	.	/	/	/	/	/
CCc1ccccc1NC(=O)NC1CCCCC1	.	.	/	.	.	.
CC(=O)NN1C(=O)/C(=C/c2ccc(Br)o2)SC1=S	.	.	/	.	87	.
Cc1cccc(NC(=O)CN2C(=O)S/C(=C\c3ccc(-c4cccc(C(=O)O)c4C)o3)C2=O)c1	/	.	.	.	.	.
O=C(COc1cccc2cccnc12)NNC(=O)Nc1ccccc1	/	.	.	.	61	.
O=C(N[C@H]1CC[C@H](CC(=O)N2CCc3ccccc3C2)O[C@@H]1CO)C1CCOCC1	.	/	/	/	/	/
Brc1ccc(OCc2cn3ccccc3n2)cc1	/	.	.	92.9	.	.
CCSc1nnc(NC(=O)c2ccc3nc[nH]c3c2)s1	90.7	.	.	.	/	.
C[C@H](CO)N1C[C@H](C)[C@H](CN(C)S(C)(=O)=O)OCCCC[C@H](C)Oc2ccc(NC(=O)c3ccccc3)cc2C1=O	.	/	/	/	/	/
O=C(N/N=C/c1ccc(O)c(O)c1)NC12CC3CC(CC(C3)C1)C2	.	.	.	.	.	.
C[C@@H]1CN([C@H](C)CO)S(=O)(=O)c2ccc(-c3ccncc3)cc2O[C@H]1CN(C)Cc1ccc(Oc2ccccc2)cc1	.	/	/	/	/	/
O=C(COc1ccc2ccccc2c1)N1CCCC1	.	.	36	.	.	.
Cc1cc(OCc2cc(C(=O)N(C)CCc3cnn(C)c3)no2)cc(C)c1Cl	74	.	.	.	.	.
CCOC(=O)N(C)C[C@@H]1OCc2ccccc2-c2c(n(C)c3ccccc23)C(=O)N([C@@H](C)CO)C[C@H]1C	.	/	/	/	/	/
COc1ccc(-c2coc3cc(O[C@@H]4O[C@H](CO)[C@@H](O)[C@H](O)[C@H]4O)c(OC)cc3c2=O)cc1	46.6	.	.	.	/	.
COc1ccc(-c2noc(-c3ccoc3C)n2)cc1OC	/	.	.	88.6	.	.
CC(C)Cc1ccc(/C=C/C(=O)N2CCOCC2)cc1	52	.	.	103	.	.
Cc1cc(C)c(C#N)c(SCC(=O)Nc2ccc3c(c2)OCO3)n1	.	.	42	.	.	.
CC(=O)c1cc(CN2C(=O)c3ccccc3C2=O)cs1	.	.	/	/	.	.
CCOC(=O)c1sc(NC(=O)c2ccc3nc[nH]c3c2)nc1C	52.9	.	.	.	.	.
CC(C)NC(=O)Nc1ccc2c(c1)C(=O)N([C@@H](C)CO)C[C@H](C)[C@@H](CN(C)S(=O)(=O)c1cccs1)OCCCC[C@@H](C)O2	.	/	/	/	/	/
Clc1cccc(-c2ccc3ncnc(NCc4cccs4)c3c2)c1	.	.	35	.	/	.
CC(C)NC(=O)NC[C@H]1[C@H](c2ccccc2)[C@H](CO)N1C(=O)c1ccccc1	.	/	/	/	/	/
COc1ccc(-c2coc3cc(OC4OC(CO)C(O)C(O)C4O)ccc3c2=O)cc1 (stereo not given)	.	.	41.1	.	/	.
SMILES	esBAF inh	APOBEC3A inh	Wnt act	MITF TRPM1 HTS	PHOSPHO1 inh	APOBEC3G inh
O=C(Nc1nccs1)c1ccc(-c2ccc(F)cc2)o1	/	.	37	142	.	.
Cc1cccc2c1-c1sc(C(=O)Nc3cccnc3)cc1CO2	50	.	.	.	.	.
CN(C)CCn1c(COc2ccccc2)nc2ccccc21	/	.	.	/	/	.
CO[C@@H]1CN(C)C(=O)c2ccc(NC(=O)Cc3ccccc3)cc2OC[C@@H](C)N(C)C[C@H]1C	.	/	/	/	/	/
O=C(COC(=O)c1c2c(nc3ccccc13)/C(=C\c1ccco1)CC2)NC1CCCC1	.	/	.	.	/	/
CCCOc1ccc(CNC(=S)N/N=C/c2ccc([N+](=O)[O-])cc2)cc1	.	.	.	.	80.4	.
CC1=NN(C(N)=S)C(=O)C1N=Nc1ccc(F)cc1 (stereo not given)	67.5	.	.	.	.	.
C[C@@H]1CCCCO[C@@H](CN(C)Cc2ccc(Cl)c(Cl)c2)[C@H](C)CN([C@H](C)CO)C(=O)c2cc(NS(=O)(=O)c3cn(C)cn3)ccc2O1	.	/	/	/	/	/

From PubChem BioAssay
